The record followed here is PubChem BioAssay (NCATS).

Assay [1] has as its target Voltage-gated inwardly rectifying potassium channel KCNH2 (Homo sapiens) (UniProt Q12809). Description: qHTS Assay for Small Molecule Inhibitors of the Human hERG Channel Activity (AID 588834).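 Note: lower thallium flux fluorescence means stronger hERG block; nearly all actives have a fitted effect of over 50% in size.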 Note: potency is the fitted concentration of half-maximal effect. Summed up: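 Step 1: BacMam hERG transduction of U2OS, 4 hrs RT. Step 2: overnight 37 °C, plate 2000 cells/well, 4 hr. Step 3: FluxOR load, compound 10 min, stimulate, read fluorescence.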

Assay [2] deals with Vitamin D3 receptor (Homo sapiens) (UniProt P11473). Description: qHTS assay for small molecule agonists of vitamin D receptor signaling (AID 588543; calls by dose curve;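 note: 0% = DMSO basal and 100% = reference agonist control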). The procedure, abridged: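 Reporter cells (HEK293T, VDR-UAS-bla) were seeded in medium with 2% charcoal-stripped serum and incubated 5 h, then compounds in concentration series were added for 16 h at 37 °C. Stimulation was scaled between DMSO basal and 50 nM 1α,25-dihydroxyvitamin D3.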
Sequence of Vitamin D3 receptor (Homo sapiens) (P11473 whole entry, looked up): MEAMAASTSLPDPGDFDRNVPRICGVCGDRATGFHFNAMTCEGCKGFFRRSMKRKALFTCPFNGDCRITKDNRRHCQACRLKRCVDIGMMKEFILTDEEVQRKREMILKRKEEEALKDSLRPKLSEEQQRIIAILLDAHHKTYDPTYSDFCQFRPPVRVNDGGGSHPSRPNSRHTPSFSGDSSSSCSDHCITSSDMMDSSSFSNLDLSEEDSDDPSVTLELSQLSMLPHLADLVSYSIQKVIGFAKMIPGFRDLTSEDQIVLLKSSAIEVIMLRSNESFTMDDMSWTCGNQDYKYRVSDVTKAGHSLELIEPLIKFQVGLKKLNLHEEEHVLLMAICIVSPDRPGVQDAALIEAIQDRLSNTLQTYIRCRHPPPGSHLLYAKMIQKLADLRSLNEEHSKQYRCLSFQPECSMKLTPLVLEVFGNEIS
For orientation: In qHTS, concentration-response curves come from the screen itself.

Assay [3] can be described thus: qHTS assay for small molecule agonists of retinoid X receptor alpha signaling (AID 588544). Conditions: HEK293T RXRa-UAS-bla, beta-lactamase reporter, 18 h; 530 nm emission.
The target in assay [4] is Luciferin 4-monooxygenase (Photinus pyralis) (UniProt P08659). Description: Biochemical firefly luciferase enzyme assay for NPC (AID 624030).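 Note: purified P. pyralis luciferase at 10 nM with luciferin and ATP substrate; series mostly up to about 59 µM; 0% = DMSO and -100% = full luciferase inhibition by PTC124 control; nearly all actives have a fitted effect of over 70% in size.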 The procedure, abridged:
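Counter-screen for direct inhibition of the luciferase enzyme by approved-drug library compounds, run at 10 nM enzyme in 50 mM Tris acetate (final). Luminescence was read within 5 min of enzyme-buffer addition and normalized to PTC124 versus DMSO (0%).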

The nature of assay [5]: S16 Schwann cell viability assay (CellTiter-Glo assay) (AID 624031). Note: nearly all actives have a fitted effect of over 70% in size. Note: potency is the fitted concentration of half-maximal effect. Summed up: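 Counter-screen for cytotoxicity: parental S16 rat Schwann cells lacking the PMP22 reporters, treated 24 h with compound, viability from cellular ATP by CellTiter-Glo luminescence, normalized to DMSO (0%) and no-cell wells.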
In general terms: Cellular ATP, detected with luciferase, serves as a proxy for viable cell number.

Assay [6] is described as follows: S16 Schwann cell PMP22 intronic element firefly luciferase assay (AID 624032). Note: nearly all actives have a fitted effect of over 30% in size. Note: potency is the fitted concentration of half-maximal effect. The procedure, abridged:
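Rat S16 Schwann cells stably carrying a PMP22 intronic element-driven Fluc reporter were seeded overnight, then exposed to compounds for 24 h at 37 °C. Luminescence was normalized to PTC124 (positive control) and DMSO (0% activity).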

Assay [7] concerns the target Thyroid hormone receptor beta (Homo sapiens) (UniProt P10828). Description: qHTS assay for small molecule agonists of thyroid hormone receptor beta signaling (AID 588545; calls by dose curve). The procedure, abridged: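 Cells (2500/well) were seeded, incubated 4 hrs at 37 C, dosed with a compound series, incubated 18 hrs, loaded with CCF4 dye for 2 hrs at RT, then read for fluorescence. Data were scaled between DMSO (0%) and 10 nM T3 (100%).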

Assay [8] in a line: qHTS assay for small molecule antagonists of retinoid X receptor alpha signaling (AID 588546; active = well fitted inhibition curve with a large enough effect in the signal ratio, with a control signal flat, not every such curve was filed as active; the % refers to the signal ratio;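 note: cells stimulated with 9-cis-retinoic acid as agonist; % is set by controls: 0 for no effect and ±100 for the full control effect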). Conditions: HEK293T RXRa-UAS-bla, beta-lactamase ratio, antagonist mode; measured here: W530 green channel, cytotoxicity proxy. The procedure, abridged:
(§1)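 Beta-lactamase reporter inhibition, read as CCF4 fluorescence ratio (ex 405, em 460/530 nm) after 2 h at RT. HEK293T UAS-bla cells, 2500/well, were stimulated with 9-cis-RA at 500 or 100 nM final alongside test compound for 18 h at 37 C.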

Assay [9] concerns the target Retinoic acid receptor RXR-alpha (Homo sapiens) (UniProt P19793). The description is as above. Conditions: HEK293T RXRa-UAS-bla, beta-lactamase ratio, antagonist mode. Summed up:
as §1

In assay [10] the target is Thyroid hormone receptor beta (Homo sapiens) (UniProt P10828). Description: qHTS assay for small molecule antagonists of thyroid hormone receptor beta signaling (AID 588547; active = well fitted inhibition curve with a large enough effect in the signal ratio, with a control signal flat, not every such curve was filed as active; the % refers to the signal ratio;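 note: cells stimulated with 0.4 nM T3 agonist during compound exposure; series mostly up to about 77 µM; % is set by controls: 0 for no effect and ±100 for the full control effect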). The settings on record: TR-UAS-bla HEK293, beta-lactamase ratio, antagonist mode, 18 h. Summed up:
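TR-UAS-bla GripTite HEK293 cells in 2% charcoal/dextran FBS medium were preincubated 4 h at 37 C, given compound (0.59 nM to 92 uM) plus 0.4 nM T3 (final) for 18 h, then CCF4 for 2 h at RT; Hill fit gave IC50.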

Several values for one entry are separate records, joined by “and”; a condition that tells them apart may be missing. Equal values may be shown once. Results filed as inconclusive are left out. More than one record can exist for a structure, and the calls need not agree. Activity calls are given as the source filed them. Unless noted, calls come from the whole dose curve; as a rule, active = well fitted curve in the direction sought with a large enough effect; inconclusive = small, poorly fitted or top-dose-only effect, or another doubt; inactive = no such curve, though single readings can be large; an effect the other way counts as inactive or inconclusive. Non-standard residues stand in square brackets, D forms with d. Residues, ends and D or L forms follow the SMILES beside them. Peptide text beside a SMILES is read from it. *: point of attachment. Sta = CC(C)C[C@H](N)[C@@H](O)CC(=O)O; Isovaleryl = CC(C)CC(=O)*

Sequence of Retinoic acid receptor RXR-alpha (Homo sapiens) (P19793 whole entry, looked up): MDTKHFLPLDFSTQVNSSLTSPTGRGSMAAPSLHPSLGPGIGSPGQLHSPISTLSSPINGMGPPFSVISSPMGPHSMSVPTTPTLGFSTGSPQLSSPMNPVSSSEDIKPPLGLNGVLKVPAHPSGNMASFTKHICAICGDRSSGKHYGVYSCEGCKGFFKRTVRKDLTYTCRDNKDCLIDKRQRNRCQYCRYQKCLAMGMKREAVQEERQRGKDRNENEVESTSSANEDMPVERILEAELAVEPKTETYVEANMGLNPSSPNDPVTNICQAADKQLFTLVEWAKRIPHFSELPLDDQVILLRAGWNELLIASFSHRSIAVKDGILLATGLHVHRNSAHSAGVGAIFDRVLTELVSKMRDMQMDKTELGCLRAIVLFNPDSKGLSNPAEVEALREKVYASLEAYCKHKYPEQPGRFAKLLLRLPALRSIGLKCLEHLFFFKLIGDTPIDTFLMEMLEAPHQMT
Sequence of Luciferin 4-monooxygenase (Photinus pyralis) (P08659 whole entry, looked up): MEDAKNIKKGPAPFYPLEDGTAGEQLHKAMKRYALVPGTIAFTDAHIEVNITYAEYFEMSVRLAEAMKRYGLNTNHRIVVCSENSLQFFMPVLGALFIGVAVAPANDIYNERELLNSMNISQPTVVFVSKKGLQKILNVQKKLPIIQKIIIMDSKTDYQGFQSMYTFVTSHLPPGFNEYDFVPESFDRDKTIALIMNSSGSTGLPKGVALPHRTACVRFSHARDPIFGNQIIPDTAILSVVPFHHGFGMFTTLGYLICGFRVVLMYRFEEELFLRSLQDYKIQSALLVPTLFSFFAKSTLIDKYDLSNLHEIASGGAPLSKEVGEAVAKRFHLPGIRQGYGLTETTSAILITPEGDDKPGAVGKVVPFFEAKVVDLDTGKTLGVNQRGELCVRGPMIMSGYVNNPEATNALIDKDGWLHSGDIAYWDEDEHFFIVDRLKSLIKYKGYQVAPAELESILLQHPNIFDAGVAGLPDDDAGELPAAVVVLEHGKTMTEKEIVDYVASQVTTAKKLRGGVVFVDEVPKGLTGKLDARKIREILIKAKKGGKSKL
Sequence of Voltage-gated inwardly rectifying potassium channel KCNH2 (Homo sapiens) (Q12809 whole entry, looked up): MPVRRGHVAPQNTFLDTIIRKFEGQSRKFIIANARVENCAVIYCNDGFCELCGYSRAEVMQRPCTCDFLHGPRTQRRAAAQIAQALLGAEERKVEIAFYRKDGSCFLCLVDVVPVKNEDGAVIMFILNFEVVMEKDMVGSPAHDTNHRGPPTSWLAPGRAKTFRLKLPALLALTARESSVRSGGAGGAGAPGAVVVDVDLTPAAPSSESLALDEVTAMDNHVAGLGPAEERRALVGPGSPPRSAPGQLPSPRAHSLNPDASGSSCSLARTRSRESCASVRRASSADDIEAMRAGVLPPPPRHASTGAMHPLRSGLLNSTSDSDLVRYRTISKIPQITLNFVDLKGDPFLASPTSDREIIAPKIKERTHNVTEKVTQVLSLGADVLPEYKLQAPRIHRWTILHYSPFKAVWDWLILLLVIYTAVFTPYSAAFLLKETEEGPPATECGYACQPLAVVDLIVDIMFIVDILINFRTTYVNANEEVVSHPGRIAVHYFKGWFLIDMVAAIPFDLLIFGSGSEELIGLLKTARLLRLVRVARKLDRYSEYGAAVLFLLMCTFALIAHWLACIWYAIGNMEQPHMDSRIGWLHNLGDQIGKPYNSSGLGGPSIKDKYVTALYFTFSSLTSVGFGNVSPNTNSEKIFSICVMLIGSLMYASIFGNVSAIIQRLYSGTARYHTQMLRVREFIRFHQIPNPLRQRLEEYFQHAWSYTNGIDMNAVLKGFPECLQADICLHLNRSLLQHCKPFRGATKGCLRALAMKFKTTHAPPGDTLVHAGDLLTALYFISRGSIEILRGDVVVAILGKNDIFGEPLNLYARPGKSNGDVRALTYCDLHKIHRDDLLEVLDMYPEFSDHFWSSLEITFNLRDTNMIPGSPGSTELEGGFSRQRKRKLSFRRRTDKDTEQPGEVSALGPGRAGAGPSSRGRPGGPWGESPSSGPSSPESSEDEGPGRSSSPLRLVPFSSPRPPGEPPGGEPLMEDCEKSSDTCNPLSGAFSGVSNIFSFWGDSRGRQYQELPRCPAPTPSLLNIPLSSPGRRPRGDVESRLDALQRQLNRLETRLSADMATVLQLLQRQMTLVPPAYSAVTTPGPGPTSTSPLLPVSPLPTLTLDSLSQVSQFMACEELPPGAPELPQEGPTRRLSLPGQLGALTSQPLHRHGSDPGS
Sequence of Thyroid hormone receptor beta (Homo sapiens) (P10828 whole entry, looked up): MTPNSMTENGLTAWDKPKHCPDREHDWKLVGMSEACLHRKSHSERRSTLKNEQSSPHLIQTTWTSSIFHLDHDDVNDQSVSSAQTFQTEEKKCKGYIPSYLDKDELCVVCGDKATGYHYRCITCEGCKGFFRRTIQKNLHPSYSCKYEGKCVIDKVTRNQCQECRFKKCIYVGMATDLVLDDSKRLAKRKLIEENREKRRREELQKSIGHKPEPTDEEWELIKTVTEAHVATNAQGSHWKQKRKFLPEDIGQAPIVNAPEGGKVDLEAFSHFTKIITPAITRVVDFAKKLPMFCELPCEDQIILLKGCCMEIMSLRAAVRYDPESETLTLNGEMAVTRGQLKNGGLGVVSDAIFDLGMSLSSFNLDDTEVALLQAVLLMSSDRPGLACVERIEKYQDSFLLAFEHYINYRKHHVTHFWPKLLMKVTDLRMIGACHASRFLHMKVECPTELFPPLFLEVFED

Consider `S=c1nc[nH]c2nc[nH]c12`, for which, in [1], the Potency entry is “inactive”.
`N[C@@H](Cc1cc(I)c(Oc2cc(I)c(O)c(I)c2)c(I)c1)C(=O)O`: in assay [2], the result was inactive. In [3], the max response was -7.79%. Besides, the Potency entry in assay [1], in assay [4], in [5] and in assay [6] was “inactive” each time.
Regarding `O=c1c(O)c(-c2cc(O)c(O)c(O)c2)oc2cc(O)cc(O)c12`, in assay [1], the Potency result was “inactive”.
For `Cc1cccc(C#Cc2ccccc2)n1`, in assay [1], the Potency entry is “inactive”.
For the compound `Cc1ccc(C)c(OCCCC(C)(C)C(=O)O)c1`, the max response was 26.9% and -2.09% in assay [3]; 4.23% and -4.48% in [8]; 1.18% (inactive) and -8.41% (inactive) in assay [9]. The compound was classed as inactive in [7]. In [10], the activity change % (negative = inhibition) was -13.4% (inactive) and -13.2% (inactive). Also, the Potency entry in assay [1], in assay [4], in assay [5] and in assay [6] was “inactive” throughout.
In the case of `CCOC(=O)C1=C[C@@H](OC(CC)CC)[C@H](NC(C)=O)[C@@H](N)C1`, the Potency entry in [1] was “inactive”.
For the compound `Nc1ccc(S(N)(=O)=O)cc1`, the max response in assay [3] is -11.9%; in [8], -7.58%; in assay [9], 9.55% (inactive). The compound was classed as inactive in assay [7]. Besides, the activity change % (negative = inhibition) in [10] is -5.21% (inactive). The Potency result in [4], in assay [5] and in [6] was “inactive” each time.
In the case of `Nc1nc(Cl)nc2c1ncn2[C@H]1C[C@H](O)[C@@H](CO)O1`, the call in assay [2] and in assay [7] was inactive. Further, the max response is 5.76% in [8] and -2.35% (inactive) in assay [9]. The activity change % (negative = inhibition) in assay [10] is -1.32% (inactive). In addition, in [1], the Potency result was “inactive”.
On to `CC(C)c1ccc2c(c1)c(SC(C)(C)C)c(CC(C)(C)C(=O)O)n2Cc1ccc(Cl)cc1`, for which the Potency entry in [1] was “inactive”.
Turning to `CN(C)c1ccc2nc3ccc(=[N+](C)C)cc-3sc2c1`, in assay [7], the result was inactive. For the same compound, the max response in assay [8] was -22.9%; in assay [9], -3.23% (inactive). In addition, the activity change % (negative = inhibition) in [10] was 20.5% (inactive). For the same compound, the Potency result in [1] and in assay [6] was “inactive” in each case. Also, the Potency in [5] was 4.05 µM (active).
`COC(=O)[C@H](Cc1ccccc1)NC(=O)[C@@H](N)CC(=O)O` (H-Asp-Phe-OMe): the max response is 3.6% and 1.05% in assay [3]; 2.63% and 8.92% in assay [8]; 1.69% (inactive) and -7.67% (inactive) in assay [9]. Further, in assay [7], the compound was classed as inactive. Also, in assay [10], the activity change % (negative = inhibition) is 6.56% (inactive) and 1.22% (inactive). Moreover, the Potency entry in [4], in assay [5] and in assay [6] was “inactive” each time.
Consider `CCc1nc(N)nc(N)c1-c1ccc(Cl)cc1`, for which the compound was called inactive in [2] and in assay [7]. Also, the max response in assay [3] is 19.5% and 21%; in assay [8], 8.81%; in assay [9], -13% (inactive). Besides, the activity change % (negative = inhibition) in assay [10] was 6.74% (inactive) and -7.45% (inactive). In addition, the Potency in assay [1] is 39.8 µM (active) and inactive. The Potency result in assay [4], in assay [5] and in assay [6] was “inactive” each time.
Consider `CCCc1cc(=O)[nH]c(=S)[nH]1`, for which the max response in assay [3] is 3.33% and 11.8%; in assay [8] it was 2.58% and 1.92%; in assay [9], 3.88% (inactive) and 3.79% (inactive). For the same compound, the call in assay [7] was inactive. For the same compound, in assay [10], the activity change % (negative = inhibition) is 8.46% (inactive). In addition, the Potency entry in [4], in [5] and in assay [6] was “inactive” in each case.
Turning to `Clc1ccc(C(Cn2ccnc2)OCc2c(Cl)cccc2Cl)c(Cl)c1` (stereo not given), the Potency in [1] is 7.94 µM (active).
Turning to `COc1c2occc2cc2ccc(=O)oc12`, the compound was classed as inactive in assay [2] and in assay [7]. Moreover, the max response is -1.38% in assay [3]; 0.567% and -6.27% in assay [8]; 1.26% (inactive) and 12.5% (inactive) in assay [9]. In addition, in [10], the activity change % (negative = inhibition) was 4.14% (inactive) and -14.9% (inactive). Further, the Potency entry in [1], in assay [4], in assay [5] and in [6] was “inactive” each time.
`CC(=O)N1CCN(c2ccc(OC[C@H]3CO[C@](Cn4ccnc4)(c4ccc(Cl)cc4Cl)O3)cc2)CC1`: the compound was called inactive in assay [7].
For the compound `NC(=NCc1ccccc1)NC(=O)c1nc(Cl)c(N)nc1N`, the Potency in assay [1] was 5.62 µM (active).
`CS(=O)(=O)OCCCCOS(C)(=O)=O`: in [2], the result was inactive. For the same compound, the max response was -9.47% and 11.7% in assay [3]; 2.17% and -2.42% in assay [8]; 8.02% (inactive) and 2.56% (inactive) in assay [9]. The Potency entry in [1], in [4], in [5] and in [6] was “inactive” in each case.
As to `O=Nc1c(-c2c(O)[nH]c3cc(Br)ccc23)[nH]c2ccccc12`, the Potency in [1] was 11.2 µM (active).
As to `O=C1NC(=O)C(c2ccccc2[N+](=O)[O-])=C1Nc1ccc(O)c(Cl)c1`, the Potency result in assay [1] was “inactive”.
`CC(C)CC(=O)N[C@H](C(=O)N[C@H](C(=O)N[C@@H](CC(C)C)[C@@H](O)CC(=O)N[C@@H](C)C(=O)N[C@@H](CC(C)C)[C@@H](O)CC(=O)O)C(C)C)C(C)C` (Isovaleryl-VV[Sta]A[Sta]-OH): in assay [1], the Potency result is “inactive”.
For the compound `CCN(CC)C(=S)SSC(=S)N(CC)CC`, in assay [7], the call was inactive. Further, in assay [10], the activity change % (negative = inhibition) is -7.17% (inactive). For the same compound, in assay [6], the Potency is 4.55 µM (active).
On to `COc1cc(OC)c(C(=O)CCCN2CCCC2)c(OC)c1`, for which the call in assay [2] and in assay [7] was inactive. The figures for the max response in [3], in [8] and in assay [9] were 3.94%, -15.1% and -23.6% (inactive), respectively. Also, the Potency result in assay [4], in assay [5] and in [6] was “inactive” each time.
Take `CC1(C)NC(=O)N(c2ccc([N+](=O)[O-])c(C(F)(F)F)c2)C1=O`: the compound was called inactive in assay [2] and in [7]. Further, the max response in assay [3] was 13.6%; in assay [8], -4.34%; in assay [9], 1.48% (inactive). The Potency entry in assay [4] and in assay [5] was “inactive” each time.
For the compound `NS(=O)(=O)c1cc(C(=O)O)c(NCc2ccco2)cc1Cl`, the call in [2] and in [7] was inactive. For the same compound, the activity change % (negative = inhibition) in assay [10] was -7.01% (inactive) and -13.6% (inactive). Besides, the Potency result in assay [4], in [5] and in assay [6] was “inactive” each time.
Take `CNC[C@H](O)c1ccc(O)c(O)c1`: the compound was called inactive in [2] and in assay [7]. Moreover, the figures for the max response in [3], in assay [8] and in assay [9] were -11.1%, -9.39% and -4.11% (inactive), respectively. The Potency result in assay [4], in assay [5] and in assay [6] was “inactive” each time.
Consider `CCCCC(CC)COC(=O)C(C#N)=C(c1ccccc1)c1ccccc1` (stereo not given), for which the call in [2] was inactive. Moreover, the max response in assay [8] is -18.7%; in [9], -7.69% (inactive). Besides, the activity change % (negative = inhibition) in assay [10] was -9.58% (inactive). Besides, the Potency entry in assay [1], in [4] and in assay [5] was “inactive” throughout.
